Records with an inconclusive call do not appear. Entries that show only a call come without a potency. Active and inactive are the calls of the source. Unless noted, calls follow the shape of the dose curve; as a rule, active = well fitted curve in the direction sought with a large enough effect; inconclusive = small, poorly fitted or top-dose-only effect, or another doubt; inactive = no such curve, though single readings can be large; an effect the other way counts as inactive or inconclusive.
Key:
[1] = target: Voltage-gated inwardly rectifying potassium channel KCNH2 (Homo sapiens) (UniProt Q12809); assay: qHTS Assay for Small Molecule Inhibitors of the Human hERG Channel Activity (AID 588834);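 also: lower thallium flux fluorescence means stronger hERG block; nearly all actives have a fitted effect of over 50% in size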; also: potency is read from the fitted curve at half-maximal effect
Sequence of Voltage-gated inwardly rectifying potassium channel KCNH2 (Homo sapiens) (Q12809 whole entry, looked up): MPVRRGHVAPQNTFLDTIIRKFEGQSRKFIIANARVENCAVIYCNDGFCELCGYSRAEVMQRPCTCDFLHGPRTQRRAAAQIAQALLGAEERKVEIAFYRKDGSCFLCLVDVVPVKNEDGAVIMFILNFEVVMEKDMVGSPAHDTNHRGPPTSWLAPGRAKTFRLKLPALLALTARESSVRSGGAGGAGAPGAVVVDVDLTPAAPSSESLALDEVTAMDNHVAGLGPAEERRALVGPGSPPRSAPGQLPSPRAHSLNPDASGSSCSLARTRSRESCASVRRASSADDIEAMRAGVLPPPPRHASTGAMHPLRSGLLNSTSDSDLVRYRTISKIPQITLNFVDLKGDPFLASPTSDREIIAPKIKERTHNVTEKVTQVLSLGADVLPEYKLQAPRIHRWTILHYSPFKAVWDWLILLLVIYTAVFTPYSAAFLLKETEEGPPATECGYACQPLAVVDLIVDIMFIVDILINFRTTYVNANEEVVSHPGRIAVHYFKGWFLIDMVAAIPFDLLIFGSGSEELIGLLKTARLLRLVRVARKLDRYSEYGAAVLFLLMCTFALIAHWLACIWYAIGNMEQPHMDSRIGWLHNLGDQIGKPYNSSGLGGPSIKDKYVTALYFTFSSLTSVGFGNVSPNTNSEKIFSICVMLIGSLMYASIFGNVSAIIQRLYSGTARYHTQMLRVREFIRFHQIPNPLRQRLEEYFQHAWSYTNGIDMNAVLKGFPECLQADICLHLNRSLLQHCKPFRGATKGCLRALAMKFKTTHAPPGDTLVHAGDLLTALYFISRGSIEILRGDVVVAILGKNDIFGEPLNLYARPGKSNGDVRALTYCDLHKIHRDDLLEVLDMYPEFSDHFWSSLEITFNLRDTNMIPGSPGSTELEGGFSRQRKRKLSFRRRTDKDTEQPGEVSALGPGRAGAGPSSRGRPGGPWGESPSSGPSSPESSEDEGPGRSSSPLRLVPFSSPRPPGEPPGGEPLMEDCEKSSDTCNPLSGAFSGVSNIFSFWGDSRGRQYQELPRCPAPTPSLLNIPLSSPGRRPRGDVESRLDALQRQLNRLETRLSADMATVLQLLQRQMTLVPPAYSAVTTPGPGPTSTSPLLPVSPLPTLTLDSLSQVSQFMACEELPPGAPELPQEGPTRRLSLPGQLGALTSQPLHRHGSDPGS
Method in brief: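 Thallium-flux (FluxOR) read-out on FDSS: fluorescence read 10 s before and 2 min after stimulation buffer. hERG-BacMam-transduced U2OS cells, compound exposure about 10 min. AC50 by standard Hill equation.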

[2] = target: Glutaminase kidney isoform, mitochondrial (Homo sapiens) (UniProt O94925); assay: qHTS for Inhibitors of Glutaminase (GLS): LOPAC Validation (AID 624146); also: nearly all actives have a fitted effect of over 60% in size; also: potency is read from the fitted curve at half-maximal effect
Sequence of Glutaminase kidney isoform, mitochondrial (Homo sapiens) (O94925 whole entry, looked up, canonical isoform): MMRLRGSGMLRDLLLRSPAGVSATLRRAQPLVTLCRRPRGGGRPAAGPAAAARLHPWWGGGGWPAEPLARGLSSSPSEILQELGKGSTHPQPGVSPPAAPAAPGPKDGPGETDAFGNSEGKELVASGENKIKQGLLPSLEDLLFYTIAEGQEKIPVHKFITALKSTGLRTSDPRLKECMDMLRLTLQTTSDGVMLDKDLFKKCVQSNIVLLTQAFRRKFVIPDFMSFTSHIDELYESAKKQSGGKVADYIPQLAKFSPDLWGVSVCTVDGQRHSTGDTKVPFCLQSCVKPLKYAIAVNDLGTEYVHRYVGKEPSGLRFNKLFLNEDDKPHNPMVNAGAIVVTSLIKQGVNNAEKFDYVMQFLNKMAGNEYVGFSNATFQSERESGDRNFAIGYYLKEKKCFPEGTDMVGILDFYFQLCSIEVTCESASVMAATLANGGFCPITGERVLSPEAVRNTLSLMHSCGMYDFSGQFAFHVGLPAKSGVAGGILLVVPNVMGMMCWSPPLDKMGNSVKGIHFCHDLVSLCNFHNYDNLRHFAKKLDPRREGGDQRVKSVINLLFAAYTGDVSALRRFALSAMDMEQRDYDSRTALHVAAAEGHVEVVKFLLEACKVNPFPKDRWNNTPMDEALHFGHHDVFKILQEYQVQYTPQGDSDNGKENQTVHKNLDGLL
Method in brief: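 Human kidney-isoform GLS in 45 mM KH2PO4 pH 8.2, 0.02% Tween-20, with compound, started with 1mM L-Glutamine (added stock). Glutamate oxidase/HRP/Amplex red coupled fluorescence read at start and after 30 min at RT.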

[3] = qHTS of Trypanosoma Brucei Inhibitors: LOPAC Validation (AID 624147)
Method in brief: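 Enzyme and substrate buffer are dispensed first and compound is pin-transferred. ADP at 130 uM final then starts the reaction, which runs 45 min at room temperature. Detection reagent is added for 10 min before luminescence is imaged.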

[4] = target: Glucagon-like peptide 1 receptor (Homo sapiens) (UniProt P43220); assay: qHTS of GLP-1 Receptor Agonists: LOPAC Validation (AID 624148);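 also: higher luminescence signal means agonism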
Sequence of Glucagon-like peptide 1 receptor (Homo sapiens) (P43220 whole entry, looked up): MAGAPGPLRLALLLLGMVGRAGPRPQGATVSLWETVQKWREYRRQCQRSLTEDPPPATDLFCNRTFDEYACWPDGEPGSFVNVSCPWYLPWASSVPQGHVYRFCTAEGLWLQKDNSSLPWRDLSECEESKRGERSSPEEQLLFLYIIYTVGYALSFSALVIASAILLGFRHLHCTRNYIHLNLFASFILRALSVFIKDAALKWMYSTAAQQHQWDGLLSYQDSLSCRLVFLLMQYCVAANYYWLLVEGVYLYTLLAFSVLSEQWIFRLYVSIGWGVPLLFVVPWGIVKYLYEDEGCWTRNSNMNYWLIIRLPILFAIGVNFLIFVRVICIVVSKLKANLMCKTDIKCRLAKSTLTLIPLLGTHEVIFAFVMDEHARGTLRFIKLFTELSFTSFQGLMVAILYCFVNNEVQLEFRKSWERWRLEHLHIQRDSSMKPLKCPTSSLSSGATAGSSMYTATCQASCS
Method in brief: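 HEK293 cells stably co-expressing GLP-1R and a cAMP-responsive luciferase reporter, plated 12 hours before compound, then incubated 4-6 hr at 37 deg C. Luminescence read 12 min after detection reagent.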

[5] = qHTS of Nrf2 Activators: LOPAC Validation (AID 624149)
Method in brief: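 AREc32_Fluc cells, 1000/well, OPTI-MEM + 5% FBS, o/n 37 deg C 5% CO2; compound pin-transfer, 24 hr 37 deg C; Steady-Glo 30 min RT, luminescence read.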

[6] = target: Luciferin 4-monooxygenase (Photinus pyralis) (UniProt P08659); assay: Biochemical firefly luciferase enzyme assay for NPC (AID 624030);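 also: purified P. pyralis luciferase at 10 nM with luciferin and ATP substrate; series mostly up to about 59 µM; nearly all actives have a fitted effect of over 70% in size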
Sequence of Luciferin 4-monooxygenase (Photinus pyralis) (P08659 whole entry, looked up): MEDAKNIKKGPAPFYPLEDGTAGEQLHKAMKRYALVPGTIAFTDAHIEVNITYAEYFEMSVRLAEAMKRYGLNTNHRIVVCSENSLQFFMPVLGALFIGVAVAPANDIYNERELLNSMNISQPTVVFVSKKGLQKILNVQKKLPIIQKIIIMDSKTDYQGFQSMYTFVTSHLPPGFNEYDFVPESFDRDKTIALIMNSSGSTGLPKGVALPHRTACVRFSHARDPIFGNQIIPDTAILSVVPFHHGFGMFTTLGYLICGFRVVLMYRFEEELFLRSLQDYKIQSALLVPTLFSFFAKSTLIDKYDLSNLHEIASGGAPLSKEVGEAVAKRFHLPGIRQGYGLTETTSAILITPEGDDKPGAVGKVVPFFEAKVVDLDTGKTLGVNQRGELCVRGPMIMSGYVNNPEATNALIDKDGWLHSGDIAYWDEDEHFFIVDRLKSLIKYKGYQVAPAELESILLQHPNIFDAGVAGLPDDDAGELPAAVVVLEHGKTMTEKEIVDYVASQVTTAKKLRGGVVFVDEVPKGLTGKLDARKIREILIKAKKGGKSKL
Method in brief: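 Purified P. pyralis luciferase at 10 nM in 50 mM Tris Acetate (final), luminescence read within 5 minutes of enzyme addition to compounds. Activity normalised to PTC124 versus DMSO; concentration-response curves classed by r2, magnitude and activity.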

[7] = S16 Schwann cell PMP22 intronic element beta-lactamase assay (AID 624044; calls by dose curve; also: nearly all actives have a fitted effect of over 15% in size)
Method in brief: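 Beta-lactamase reporter under a PMP22 intronic regulatory element in stable S16 rat Schwann cells; 24 h compound exposure. 460 nm blue signal normalized between DMSO (0%) and potassium clavulanate, with 535 nm FRET tracking viability; curves classed by r2 and response.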

[8] = HTS Assay for Allosteric Antagonists of the Human D2 Dopamine Receptor: Hit Validation in HTRF (AID 624455)
Method in brief: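 HTRF read-out; cells stably expressing D1 receptor; hits scored for inhibition of D1-mediated response. Primary screen: calcium flux, force-coupled inducible Hek293 Trex D2 line, antagonism vs EC80 dopamine.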

Row | SMILES | Potency [1] | Potency [2] | Potency [3] | outcome [4] | Potency [5] | Potency [6] | Potency [7] | Potency [8]
1 | CCCN(CCC)C1CCc2cccc(O)c2C1 (stereo not drawn) | inactive | inactive | inactive | inactive | inactive | – | – | –
2 | O=C(CS(=O)C(c1ccccc1)c1ccccc1)NO (stereo not drawn) | inactive | – | – | – | – | inactive | inactive | –
3 | NC(=O)CI | inactive | inactive | – | inactive | inactive | – | – | inactive
4 | CN(N=O)c1ccc(O)c(O)c1 | inactive | inactive | – | inactive | inactive | – | – | –
5 | Oc1ccc2c3c1O[C@H]1c4oc5ccccc5c4C[C@@]4(O)C(C2)N(CC2CC2)CCC314 (stereo partly drawn) | 0.355 µM (active) | 8.91 µM (active) | inactive | inactive | inactive | – | – | inactive

Source: PubChem BioAssay (NCATS)
